# Data taken from PubChem BioAssay AID686979 (National Center for Advancing Translational Sciences (NCATS), 2013).
# Hit rate of the full screen: of about 420,000 compounds, about 50,000 (12%) were called active. Inconclusive results (about 26%) are left out. The sample as a whole holds a higher share of actives than the screen did. Unmarked numbers belong to inactive results. Calls follow the shape of the dose curve; as a rule, active = well fitted inhibition curve with a large enough effect; inconclusive = small, poorly fitted or top-dose-only effect; inactive = flat fitted curve, though single readings scatter.
# Assay: qHTS for Inhibitors of human tyrosyl-DNA phosphodiesterase 1 (TDP1): qHTS in cells in presence of CPT; also: nearly all actives have a fitted effect of over 55% in size
# Details: chicken DT40 Tdp1-/-;hTDP1 cells + 20 nM CPT, ATP luminescence, 48 h; series mostly up to 46.2 µM; activity change, negative = growth inhibition: at the top concentration
# Outline: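 Chicken DT40 Tdp1-/- cells complemented with human TDP1, 400 cells/well, exposed to compounds plus 20 nM camptothecin for at least 48 h at 37 C; viability read as ATP content by CellTiter-Glo luminescence.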
# % is scaled to controls: 0 for no effect and ±100 for the full control effect; potency is read from the fitted curve at half-maximal effect.
SMILES,"activity change, negative = growth inhibition",Potency
C/C(=N\NC(=O)c1ccc2ccccc2c1)c1cccnc1,2.16%,–
CCN1C(=O)/C(=C\N2CCN(c3cccc(Cl)c3)CC2)SC1=S,-25.7%,–
Cc1ccc(Oc2cc(NC(=O)CCCn3nc(C)c([N+](=O)[O-])c3C)cc([N+](=O)[O-])c2)cc1,–,16.4 µM (active)
CC(=O)C[C@@H]1OC[C@H](CO)N1S(=O)(=O)c1ccc(C)cc1,-5.46%,–
CCOC(=O)Cc1csc(NC(=O)CSc2nc(C)cc(=O)[nH]2)n1,–,23.1 µM (active)
Nc1nc(/C(=C/CC(=O)O)C(=O)N[C@@H]2C(=O)N3C(C(=O)O)=CCS[C@H]23)cs1,-22.6%,–
Cc1c(C(=O)NCCN(C)C)oc2ccc(S(=O)(=O)N3CCCC3)cc12,1.87%,–
O=c1cnnc(Nc2ccccc2F)[nH]1,-6.88%,–
C[C@@H]1CN([C@H](C)CO)C(=O)c2cc(NC(=O)NC3CCCCC3)ccc2O[C@H]1CN(C)S(C)(=O)=O,16.1%,–
COc1ccc(NC(=O)c2ccc(C#CC(C)(C)O)cc2)cc1,-14%,–
O=C(Nn1c(-c2ccc(Cl)cc2)nc2ccccc2c1=O)c1cccnc1Cl,4.95%,–
CCOc1ccc(S(=O)(=O)NCC2CCCO2)cc1 (stereo not given),14.8%,–
Cc1ccccc1C1=NC(C(F)(F)F)(C(F)(F)F)c2c(n(-c3ccc(F)cc3)c(=O)[nH]c2=O)N1,–,18.4 µM (active)
O=C(COC(=O)c1ccc(F)cc1)NCCCc1ccccc1,–,inactive
C=CCn1c(C)cc(C2=NNC(=NCC)SC2)c1C,–,16.4 µM (active)
COc1ccccc1NC(=O)N1CCCC1C(=O)NCc1cccs1 (stereo not given),5.59%,–
O=C1c2cccc3c([N+](=O)[O-])ccc(c23)C(=O)N1CC1CCCO1 (stereo not given),–,6.51 µM (active)
O=[N+]([O-])c1ccc(N2CCN(S(=O)(=O)c3ccccc3)CC2)cc1N1CCc2ccccc2C1,7.97%,–
CCc1nn(CC(=O)Nc2cc(C)cc(C)c2)c(=O)c2cc3sccc3n12,–,4.11 µM (active)
NS(=O)(=O)c1ccc(CCNC(=S)Nc2ccc(S(N)(=O)=O)cc2)cc1,-3.43%,–
COCCCNC(=O)CNC(=O)c1nn(-c2ccc(OC)cc2)c(=O)c2ccccc12,17.6%,–
O=C(CCc1nnc2ccc(NCCCN3CCCC3=O)nn12)NCc1ccccc1Cl,1.12%,–

SMILES,"activity change, negative = growth inhibition",Potency
Cc1c(-c2cccc(NC(=O)C(C)(C)C)c2)nc2ncccn12,-4.57%,–
CCCn1c(N)c(N(CCOC)C(=O)C2CCCC2)c(=O)[nH]c1=O,-2%,–
Cc1oc2c(c1C(=O)Nc1ccc(F)c(F)c1)C1=NCCN1C=N2,-15%,–
O=C1NC(CC(=O)N2CCC(n3c(C4CCC4)nc4cccnc43)CC2)c2ccccc21 (stereo not given),-6.43% [at 9.04 µM],–
CN1CC(O)c2cc(N=NC(N)=O)c(O)cc21 (stereo not given),-15.8%,–
CCOc1cc(C)c(S(=O)(=O)NCc2ccccn2)cc1C,12.8%,–
COc1cccc(CNC(=O)C2CCCN(c3ncnc4c3nc3n4CCCCC3)C2)c1 (stereo not given),–,23.1 µM (active)
N#CCc1c(C#N)c(N)nc(N2CCCC2)c1C#N,15.6%,–
Nc1ncnc2c1ncn2[C@@H]1O[C@H](C(=O)NS(=O)(=O)c2c(Cl)nc3sccn23)[C@@H](O)[C@H]1O,2.79%,–
CC(=O)OCCOCn1cnn2c(=O)c(Br)c(C)nc12,1.1%,–
COCCNC(=O)c1ccc2nc(Cc3ccc(OC)c(OC)c3)oc2c1,-0.805%,–
COc1cc(NS(=O)(=O)c2ccc(NC(=O)c3ccc(S(=O)(=O)N4CCCCC4)cc3)cc2)ncn1,-1.79%,–
CC(NC(=O)c1cccc(S(=O)(=O)N2CCc3ccccc3C2)c1)c1ccco1 (stereo not given),5.04%,–
Cn1c(SCC(=O)N2CCCc3ccccc32)nc2ccccc2c1=O,–,7.31 µM (active)
O=C1Cc2cc(S(=O)(=O)Nc3ccc(OC(F)(F)F)cc3)cc3c2N1CCC3,–,9.2 µM (active)
CCN(CC)C(=O)COc1coc(CN2CCN(Cc3ccccc3)CC2)cc1=O,-2.36%,–
CN(CC(=O)Nc1cccc(F)c1)C(=O)CC1CCCC1,-4.08%,–
CCOc1cccc2c1OC1(CCCCC1)N1N=C(c3cccnc3)CC21 (stereo not given),-25.9%,–
CN(C(=O)COC(=O)Cc1ccccc1[N+](=O)[O-])C1CCS(=O)(=O)C1 (stereo not given),4.83%,–
O=C(OCC(=O)N1CCCCCC1)c1ccc(Br)c(S(=O)(=O)N2CCOCC2)c1,-9.49%,–
CCCn1c(C(C)Nc2nc(-c3ccc(C)cc3)cs2)nc2cc(Cl)c(N3CCCCC3)cc21 (stereo not given),-17.2%,–
Fc1ccc(-c2csc(-c3ccc(C4SCCS4)cc3)n2)cc1F,-15.4%,–

SMILES,"activity change, negative = growth inhibition",Potency
CNC(=O)c1cccc2nc3ccccc3nc12,6.51%,–
COc1ccc(CNC(=O)c2cc(=O)c3c(C)cc(C)cc3o2)cc1,-3.72%,–
CC1(C)CCSC(/C=C/c2ccccc2)=N1,–,4.61 µM (active)
CN1CCN(Cc2nc3cc(NC(=O)COc4ccc([N+](=O)[O-])cc4)ccc3n2C)CC1,-0.469%,–
Cc1ccc(C)c(-n2c(SCC(=O)O)nc3sc4c(c3c2=O)CCCC4)c1,-11.5%,–
Cc1cc(NC(=O)c2ccc(-c3ccc(Cl)cc3)o2)cc(-c2nc3ncccc3o2)c1O,0.843%,–
COc1cc(C=NC2CCCCC2)ccc1O,4.14%,–
Cc1cccc(C(=O)Nc2nnc(S(=O)(=O)N3CCCCCC3)s2)c1,-4.12%,–
Nc1ccc(C(=O)NCc2ccccc2)cc1,-1.18%,–
CCOc1ccc(C(=O)Nc2ccc(S(=O)(=O)NCC3CCCO3)cc2)cc1OCC (stereo not given),-12.9%,–
CCN(CC)CCN(C)C(c1ccnc2ccccc12)c1nnnn1-c1ccc2c(c1)OCCO2 (stereo not given),-31.6%,–
Cc1ccc(NC(=O)COC(=O)CN2CCSC2=O)cc1F,-12.5%,–
COc1ccccc1CNCc1ccc(C(=O)O)s1,-5.35%,–
Cc1ccc(N(NC(=O)C(C)(C)O)C(=O)c2ccccc2)cc1C,–,inactive
CN1CCN(C(=O)c2ccc(-c3ccc(Br)cc3)o2)CC1,-29.6%,–
CCCCOC(=O)CSc1ncnc2sc3c(c12)CCC(C)C3 (stereo not given),-16.3%,–
O=C(CCCn1c(=O)[nH]c2cc(Cl)ccc2c1=O)NCCN1CCN(c2ccccc2)CC1,–,23.1 µM (active)
Cc1cc(-c2ccnc(-n3ncc(C(=O)NC(C)(C)CO)c3C3CC3)n2)c(C)s1,3.64% [at 9.04 µM],–
CC(C)CC(=O)NC(=S)Nc1ccc(F)cc1F,-3.59%,–
COc1ccc(F)c(CN2CCC3(CCC(CNC(=O)c4ccn(C)n4)O3)CC2)c1 (stereo not given),7.32%,–
O=C(c1ccccc1)N1CCN(c2cc(-c3ccccc3)nc3cc(-c4cccc(Cl)c4)nn23)CC1,–,23.1 µM (active)
